Laboratory results from PubChem BioAssay AID463173 (ICCB-Longwood Screening Facility, Harvard Medical School, 2010).
About 1,700 (3.3%) of roughly 52,000 compounds were called active. Many of the other results were omitted from the sample, so actives are more common in it than they were. Unmarked numbers belong to inactive results. No stated cut-off is given here; in the data, active means survival mostly below about 52% (no sharp cut-off); inactive means mostly above about 56%.

These molecules were tested on Wild type (assay: growth inhibition of S. aureus wild type versus tarO mutant, primary screen, teichoic acid synthesis inhibitors, RN4220, OD600 (AID 463173)). Details: S. aureus RN4220 wild type/DeltatarO growth, OD600, 18 h, active compounds read low, screened at 18.75 µg/mL (by protocol).

In order of falling survival:
1. Cc1cccc(NC(=O)CC2C(=O)OCCN2Cc2ccccc2)c1 (stereo not given)  137%
2. CCc1nnc(NC(=O)CSc2nccn2-c2ccc(OC)cc2)s1  135%
3. Cc1cccc(CNC(=O)Cn2c(-c3cccs3)cc3ccccc32)c1  135%
4. Cc1ccc(-n2ncc3c(N4CCN(Cc5ccccc5)CC4)ncnc32)cc1  131%
5. Cc1ccc(CNC(=O)Cn2c(SCC(=O)Nc3ccc(F)cc3)nc3ccccc32)cc1  131%
6. Cc1ccccc1Cn1c(COc2ccc(Cl)cc2)nc2ccccc21  130%
7. COc1ccc(-c2noc(=O)n2Cc2ccccc2)cc1  128%
8. CCOC(=O)c1[nH]c2c(c1Cc1ccccc1OC)C(=O)CC(c1ccccc1)C2 (stereo not given)  126%
9. CSc1ccc(CCNC(=O)c2cc(C)nc3c2c(C)nn3-c2ccccc2)cc1  124%
10. Cc1ccccc1Cn1cnc2ccccc21  116%
11. O=C(Cn1c(=O)n(Cc2ccc(C(=O)NCc3ccc4c(c3)OCO4)cc2)c(=O)c2ccccc21)Nc1ccc(F)cc1F  111%
12. OCc1nc2ccccc2n1Cc1ccccc1Cl  111%
13. CC1(N)CCS(=O)(=O)C1 (stereo not given)  110%
14. CC(C)c1ccc(NC(=O)CN2C(=O)COc3ccc(S(=O)(=O)N4CCCCCC4)cc32)cc1  109%
15. C=CCn1c(SC(C)C)nc2sc3c(c2c1=O)CCCC3  108%
16. COc1ccc(Cn2c(SC)nc3ccccc32)cc1  108%
17. CCN(CC)S(=O)(=O)c1ccc(S(=O)(=O)NCc2ccc3c(c2)OCO3)cc1  108%
18. COc1ccc(CCNC(=O)CCc2c(C)c3cc4c(C)coc4c(C)c3oc2=O)cc1OC  105%
19. CSc1nc2sc3c(c2c(=O)n1-c1ccccc1C)CCCC3  99%
20. CCC(O)c1nc2ccccc2n1Cc1cc(C)ccc1C (stereo not given)  99%
21. OCc1nc2ccccc2n1Cc1c(F)cccc1Cl  98%
22. O=C(CN1C2=NCCN2c2ccccc21)C12CC3CC(CC(C3)C1)C2  98%
23. Cc1ccccc1C(=O)Nc1ccccc1-c1nc(-c2ccccc2)no1  95%
24. CC(C)C(=O)Nc1ccc2nc(SCCOc3ccccc3)sc2c1  93%
25. COc1cc(-c2nnn(CC(=O)Nc3ccc(OC(F)(F)F)cc3)n2)cc(OC)c1OC  92%
26. CCS(=O)(=O)N1CCc2cc(C(=O)NC(C)c3ccccc3)ccc21 (stereo not given)  90%
27. O=C(NCc1nc2ccccc2n1Cc1ccccc1Cl)c1ccccc1  90%
28. CCS(=O)(=O)NCC(c1ccco1)N1CCN(c2ccccc2)CC1 (stereo not given)  89%
29. Cc1ccc(C)c(Cn2c(C(C)NC(=O)c3ccccc3)nc3ccccc32)c1 (stereo not given)  88%
30. CN(C(=O)CSc1nc2ccccc2n1Cc1cccc(C(F)(F)F)c1)c1ccccc1  87%
31. CN(C)c1ccc(C2CC(c3c(O)n(C4CCCCC4)c(=O)[nH]c3=O)=Nc3ccccc3S2)cc1 (stereo not given)  85%
32. COc1ccc(Cn2c(SCC(=O)Nc3ccc(OC)cc3)nc3ccccc32)cc1  85%
33. Nc1nn(-c2ccccc2)nc1C(=O)OCc1ccccc1  85%
34. CC(=O)N1CCCC1c1nc2ccccc2n1Cc1cccc(C)c1 (stereo not given)  85%
35. COc1ccc(NC(=O)c2nc(S(=O)(=O)Cc3ccc(C)cc3)ncc2Cl)cc1  81%
36. CCCCn1c(=N)n(CCOc2ccccc2OC)c2ccccc21  81%
37. Cc1ccccc1NC(=O)CSc1nc2ccc(NC(=O)COc3ccccc3F)cc2s1  81%
38. CCOc1cc(Cn2c(-c3ccc(O)c(OCC)c3)nc3ccccc32)ccc1O  80%
39. CCOC(=O)N1CCc2c(sc(NCc3sccc3C)c2C(=O)Nc2cc(Cl)ccc2OC)C1  80%
40. O=c1n(Cc2ccc(F)cc2)nc2n1-c1cc(Cl)ccc1OC2  76%
41. CCc1cccc(NC(=O)CCNS(=O)(=O)c2ccc3c(c2)CCN3C(C)=O)c1  76%
42. COc1cccc(CNC(=O)Cn2c(SCC(=O)Nc3ccc(C)c(C)c3)nc3ccccc32)c1  76%
43. Cc1ccccc1NC(=O)Cn1c(SCC(=O)Nc2ccc(F)cc2)nc2ccccc21  76%
44. CCN1CCN(c2oc(-c3ccc(COc4ccc(OC)cc4)o3)nc2C#N)CC1  75%
45. COC(=O)c1ccc(Cn2c(SCC(=O)N(C)c3ccccc3)nc3ccccc32)cc1  75%
46. O=C(Nc1nnc(C(F)(F)F)s1)c1ccccc1  74%
47. CCOC(=O)c1ccc(CN(Cc2ccc(Cl)cc2Cl)S(=O)(=O)c2cccc(Cl)c2)cc1  73%
48. COc1ccccc1NC(=O)c1sc2nc(C)c(C(=O)Nc3ccc(C)cc3C)c(-c3ccco3)c2c1N  73%
49. NC(=O)CSc1ncc2c(n1)-c1ccccc1N(Cc1cccc(F)c1)S2(=O)=O  73%
50. O=C(CSc1nc2ccccc2n1CC(=O)Nc1ccc(F)cc1F)Nc1ccc(F)cc1  72%
51. CCc1ccccc1N(CC)C(=O)c1c(C)oc2ncn(C)c(=O)c12  71%
52. Cc1ccc(Cl)cc1NC(=O)C1CCN(c2nnc(C)c3c(C)n(-c4ccccc4)nc23)CC1  71%
53. CC(C)c1cc(-c2nc(-c3ccccc3)no2)n[nH]1  71%
54. Cc1cc(OCC(=O)NC(Cc2c[nH]c3ccccc23)C(=O)O)ccc1Cl (stereo not given)  69%
55. COc1ccc(CNC(=O)Cn2c(SCC(=O)Nc3ccc(OC)cc3)nc3ccccc32)cc1  69%
56. CCOC(=O)c1ccc(CN(Cc2ccc(F)cc2)S(=O)(=O)c2ccc(F)cc2)cc1  68%
57. CCCn1cc(S(=O)(=O)c2ccc(CC)cc2)c(=O)c2cc(F)c(N(CC)CC)cc21  68%
58. CCCC(=O)NCCc1nc2ccccc2n1Cc1c(F)cccc1Cl  66%
59. O=C(Cn1c(SCC(=O)Nc2ccc(F)cc2)nc2ccccc21)NCc1ccc(F)cc1  63%
60. Nc1nn(-c2ccccc2)nc1C(=O)OCc1c(F)cccc1Cl  61%
61. Nc1nn(-c2ccccc2)nc1C(=O)OCc1ccc(Cl)cc1  59%
62. CC(Oc1ccccc1)C(=O)Nc1c(C(=O)Nc2cccc(F)c2)oc2ccccc12 (stereo not given)  57%
63. CCc1ccc(OCCCn2c(-c3ccc(Cl)cc3)nc3ccccc3c2=O)cc1  52%
64. CSc1nc2sc3c(c2c(=O)n1-c1ccc(C)cc1)CCCC3  51%
65. Cc1cc(Cl)ccc1NC(=O)Cn1nc(C)c2c(C)n(-c3ccccc3)nc2c1=O  45%
66. C#CCSc1nc2sc3c(c2c(=O)n1Cc1ccccc1)CCCC3  44%
67. COc1cc(Cn2c(=O)sc3ccccc32)ccc1OC(C)C  41%
68. COc1ccc(OCCCCn2c(-c3ccc(Cl)cc3)nc3ccccc3c2=O)cc1  38%
69. CCOC(=O)C(Cc1c[nH]c2ccccc12)NC(=O)COc1ccc(CC)cc1 (stereo not given)  32%
70. Cc1cccc(CS(=O)(=O)c2ncc(Cl)c(C(=O)NCc3ccccc3)n2)c1  27%
71. O=C(Nc1nc2ccc(F)cc2s1)c1nc(S(=O)(=O)Cc2ccccc2)ncc1Cl  27%
72. COc1cccc(COC(=O)c2nn(-c3ccccc3)nc2N)c1  24%
73. Cc1ccc(CS(=O)(=O)c2ncc(Cl)c(C(=O)Nc3nc4ccc(F)cc4s3)n2)cc1  20%

For `CCOC(=O)C(Cc1c[nH]c2ccccc12)NC(=O)COc1ccc(Cl)c(C)c1` (stereo not given), the survival was 8% (active).
In the case of `CC(C)Sc1nc2sc3c(c2c(=O)n1Cc1ccccc1)CCCC3`, the survival was 5% (active).
In the case of `CC(C)Sc1nc2sc3c(c2c(=O)n1-c1ccccc1)CCCC3`, the survival was -2% (active).
In the case of `Cc1ccc(NC(=O)c2nc(S(=O)(=O)Cc3cccc(C)c3)ncc2Cl)cc1`, the survival was -1% (active).
In the case of `Cc1cccc(CS(=O)(=O)c2ncc(Cl)c(C(=O)Nc3nc4ccc(F)cc4s3)n2)c1`, the survival was 7% (active).
`CCOC(=O)c1ccc(CN(Cc2ccccc2)S(=O)(=O)c2ccc(Cl)cc2)cc1` was tested, and the survival was 0% (active).
In the case of `COc1ccc(-c2nc3ccccc3n2Cc2ccc(Cl)cc2)cc1`, the survival was 4% (active).
In the case of `COc1ccc(-c2nc3ccccc3n2Cc2ccc(C(C)C)cc2)cc1`, the survival was -8% (active).
In the case of `COc1ccc(-c2nc3ccccc3n2Cc2ccccc2)cc1`, the survival was 0% (active).
With `COc1cc(Cn2c(=O)sc3ccccc32)ccc1OCCC(C)C` the survival was -4% (active).
`CCCCOc1ccc(Cn2c(=O)sc3ccccc32)cc1OC` was tested, and the survival was -5% (active).
With `Nc1nn(-c2ccccc2)nc1C(=O)OCc1ccccc1Br` the survival was -2% (active).
`Cc1ccccc1COC(=O)c1nn(-c2ccccc2)nc1N` was tested, and the survival was -9% (active).
`Cc1ccc(C)c(Cn2c(-c3cccs3)nc3ccccc32)c1` was tested, and the survival was 8% (active).
With `Cc1ccccc1Cn1c(-c2cccs2)nc2ccccc21` the survival was 26% (active).
In the case of `Fc1cccc(Cl)c1Cn1c(-c2cccs2)nc2ccccc21`, the survival was 26% (active).
`Clc1ccccc1Cn1c(-c2cccs2)nc2ccccc21` was tested, and the survival was -3% (active).
`Cc1cccc(Cn2c(-c3cccs3)nc3ccccc32)c1` was tested, and the survival was -6% (active).
`COc1cccc(CNC(=O)Cn2c(SCC(=O)Nc3ccc(F)cc3)nc3ccccc32)c1` was tested, and the survival was 0% (active).
For `CC(=O)c1cccc(NC(=O)Cn2c(SCC(=O)Nc3ccc(F)cc3)nc3ccccc32)c1`, the survival was -3% (active).
`COc1cccc(Cn2c(SCC(=O)N(C)c3ccccc3)nc3ccccc32)c1` was tested, and the survival was -6% (active).
`COc1ccc(NC(=O)CSc2nc3ccccc3n2CC(=O)NCc2ccc(F)cc2)cc1` was tested, and the survival was -6% (active).
